Drawing on the supplement of paper PMC10981050, this text covers cell viability for nine compounds.

For orientation: cell viability means a read-out of living cells in per cent, often relative to untreated cells.

Several values for one entry are separate records, joined by “and”; a condition that tells them apart may be missing. Equal entries are not always repeated.

Holding throughout (test): cell viability relative to vehicle control; higher = less cytotoxic
Holding throughout (conditions): 10 µM

The subject of one test is K562. An outline of the steps: (§1)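 Four leukaemia lines, as CRISPR-edited mutant clones and isogenic wild-type clones, were tested against Selleck bioactive, kinase and epigenetic probe libraries after removal of identity-inconsistent compounds. Cells were exposed to a single 10 µM dose for 48 h, and CellTiter-Glo luminescence was then read. Viability was calculated relative to the on-plate vehicle control.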

In a further test the test system is MARIMO. An outline of the steps: as §1
The test system of the next test is MOLM14. The method in brief:
as §1

Another test concerns OCI-AML2. An outline of the steps:
as §1

In the case of `CO[C@H]1C[C@H](O[C@@H]2/C(C)=C/C[C@@H]3C[C@@H](C[C@]4(CC[C@H](C)[C@@H](C5CCCCC5)O4)O3)OC(=O)[C@@H]3C=C(C)/C(=N/O)[C@H]4OC/C(=C\C=C\[C@@H]2C)[C@]43O)O[C@@H](C)[C@@H]1O` [Selamectin], the cell viability in the test with K562 (SRSF2 genotype: SRSF2 P95H/wt) was 16.6% and 37.1%; in the test with K562 (SRSF2 genotype: SRSF2 wt/wt), 27.3%; in the test on MARIMO (SRSF2 genotype: SRSF2 P95H/wt), 3.71%; with MARIMO (SRSF2 genotype: SRSF2 wt/wt), 4.17%; in the test on MOLM14 (SRSF2 genotype: SRSF2 P95H/wt), 38.4%; in the test on MOLM14 (SRSF2 genotype: SRSF2 wt/wt), 17%. Besides, the values for the cell viability with OCI-AML2 (SRSF2 genotype: P95H/wt) and in the test with OCI-AML2 (SRSF2 genotype: wt/wt) were 10.6% and 24.5%, respectively.
Turning to `Oc1cc(CNC(=S)/C=C/c2cc(O)c(O)c(Br)c2)cc(O)c1O`, the cell viability with K562 (SRSF2 genotype: SRSF2 P95H/wt) was 20.1% and 32.5%; in the test with K562 (SRSF2 genotype: SRSF2 wt/wt), 23.6%; with MARIMO (SRSF2 genotype: SRSF2 P95H/wt), 16.6%; in the test with MARIMO (SRSF2 genotype: SRSF2 wt/wt) it was 23.2%; with MOLM14 (SRSF2 genotype: SRSF2 P95H/wt), 14.3%; with MOLM14 (SRSF2 genotype: SRSF2 wt/wt), 5.87%. Further, the cell viability in the test with OCI-AML2 (SRSF2 genotype: P95H/wt) stood at 28.1%; in the test on OCI-AML2 (SRSF2 genotype: wt/wt), 26.9%.
For `C[C@H]1O[C@@H](O[C@H]2CC[C@@]3(C)[C@@H](CC[C@]4(C)[C@@H]3C=CC3=C5CC(C)(C)CC[C@]5(CO)[C@@H](O)C[C@]34C)[C@]2(C)CO)[C@H](O[C@@H]2O[C@H](CO)[C@@H](O)[C@H](O)[C@H]2O)[C@@H](O[C@@H]2O[C@H](CO)[C@@H](O)[C@H](O)[C@H]2O)[C@H]1O` [Buddlejasaponin IVb], the cell viability in the test with K562 (SRSF2 genotype: SRSF2 P95H/wt) was 96.5% and 97%; in the test with K562 (SRSF2 genotype: SRSF2 wt/wt), 97.8%; with MARIMO (SRSF2 genotype: SRSF2 P95H/wt), 98.4%; in the test with MARIMO (SRSF2 genotype: SRSF2 wt/wt) it was 108%; in the test with MOLM14 (SRSF2 genotype: SRSF2 P95H/wt), 98.3%; in the test with MOLM14 (SRSF2 genotype: SRSF2 wt/wt), 102%. Further, the figures for the cell viability with OCI-AML2 (SRSF2 genotype: P95H/wt) and in the test with OCI-AML2 (SRSF2 genotype: wt/wt) were 101% and 106%, respectively.
As to `CC1(COc2ccc3c(c2)ncn3-c2ccc3cccc(N4CCC(N)CC4)c3n2)COC1`, the cell viability in the test on K562 (SRSF2 genotype: SRSF2 P95H/wt) is 84.9% and 68.8%; in the test on K562 (SRSF2 genotype: SRSF2 wt/wt) it was 71.4%; in the test with MARIMO (SRSF2 genotype: SRSF2 P95H/wt) it was 5.64%; with MARIMO (SRSF2 genotype: SRSF2 wt/wt), 16.6%; in the test with MOLM14 (SRSF2 genotype: SRSF2 P95H/wt), 5.66%; in the test on MOLM14 (SRSF2 genotype: SRSF2 wt/wt), 1.2%. Further, the cell viability in the test on OCI-AML2 (SRSF2 genotype: P95H/wt) was found to be 14.6%; with OCI-AML2 (SRSF2 genotype: wt/wt), 13%.
Regarding `CC(NC(=O)Cc1cc(F)cc(F)c1)C(=O)NC(C(=O)OC(C)(C)C)c1ccccc1` (configuration not stated), the cell viability was 98.8% and 103% in the test with K562 (SRSF2 genotype: SRSF2 P95H/wt); 106% with K562 (SRSF2 genotype: SRSF2 wt/wt); 83.2% with MARIMO (SRSF2 genotype: SRSF2 P95H/wt); 95.7% in the test on MARIMO (SRSF2 genotype: SRSF2 wt/wt); 96.8% with MOLM14 (SRSF2 genotype: SRSF2 P95H/wt); 103% in the test with MOLM14 (SRSF2 genotype: SRSF2 wt/wt). The cell viability came out at 90% in the test on OCI-AML2 (SRSF2 genotype: P95H/wt) and 102% in the test with OCI-AML2 (SRSF2 genotype: wt/wt).
As to `O=C(/C=C/c1cncc(F)c1)c1c(-c2ccccc2)c2cc(Cl)ccc2[nH]c1=O`, the cell viability in the test on K562 (SRSF2 genotype: SRSF2 P95H/wt) is 6.82% and 5.38%; in the test on K562 (SRSF2 genotype: SRSF2 wt/wt), 2.2%; in the test with MARIMO (SRSF2 genotype: SRSF2 P95H/wt), 3.3%; with MARIMO (SRSF2 genotype: SRSF2 wt/wt), 0.38%; with MOLM14 (SRSF2 genotype: SRSF2 P95H/wt), 0.08%; in the test with MOLM14 (SRSF2 genotype: SRSF2 wt/wt), 0.04%. The cell viability in the test on OCI-AML2 (SRSF2 genotype: P95H/wt) was 0.13%; in the test on OCI-AML2 (SRSF2 genotype: wt/wt), 0.16%.
Turning to `Cc1cc(/C=C2/SC(=S)NC2=O)c(C)n1-c1cccnc1` [Optovin], the cell viability was 85.7% and 83.4% with K562 (SRSF2 genotype: SRSF2 P95H/wt); 85% with K562 (SRSF2 genotype: SRSF2 wt/wt); 92.2% with MARIMO (SRSF2 genotype: SRSF2 P95H/wt); 102% in the test with MARIMO (SRSF2 genotype: SRSF2 wt/wt); 89.3% in the test with MOLM14 (SRSF2 genotype: SRSF2 P95H/wt); 90.5% in the test with MOLM14 (SRSF2 genotype: SRSF2 wt/wt). Moreover, the figures for the cell viability in the test with OCI-AML2 (SRSF2 genotype: P95H/wt) and with OCI-AML2 (SRSF2 genotype: wt/wt) were 107% and 97.2%, respectively.
For the compound `CCOC(=O)C1=C(COCCN)NC(C)=C(C(=O)OC)C1c1ccccc1Cl` (configuration not stated) [Amlodipine besylate (Norvasc)], the cell viability in the test with K562 (SRSF2 genotype: SRSF2 P95H/wt) is 79.6% and 95.8%; with K562 (SRSF2 genotype: SRSF2 wt/wt) it was 84.3%; in the test with MARIMO (SRSF2 genotype: SRSF2 P95H/wt) it was 76.8%; in the test on MARIMO (SRSF2 genotype: SRSF2 wt/wt), 78.3%; in the test on MOLM14 (SRSF2 genotype: SRSF2 P95H/wt), 54.7%; in the test on MOLM14 (SRSF2 genotype: SRSF2 wt/wt), 59.5%. For the same compound, the results for the cell viability in the test with OCI-AML2 (SRSF2 genotype: P95H/wt) and with OCI-AML2 (SRSF2 genotype: wt/wt) were 36.2% and 44.2%, respectively.
With `CC(C)C[C@H](NC(=O)CNC(=O)c1cc(Cl)ccc1Cl)B(O)O` [Ixazomib (MLN2238)], the cell viability came to 2.07% with K562 (SRSF2 genotype: SRSF2 P95H/wt); 3.87% in the test with K562 (SRSF2 genotype: SRSF2 wt/wt); 0.76% with MARIMO (SRSF2 genotype: SRSF2 P95H/wt); 3.15% in the test on MARIMO (SRSF2 genotype: SRSF2 wt/wt); 0.41% in the test with MOLM14 (SRSF2 genotype: SRSF2 P95H/wt); 0.47% in the test with MOLM14 (SRSF2 genotype: SRSF2 wt/wt). Moreover, the cell viability with OCI-AML2 (SRSF2 genotype: P95H/wt) stood at 0.44%; in the test with OCI-AML2 (SRSF2 genotype: wt/wt) it was 1.8%.
